Experimental data as given in PubChem BioAssay (Tox21).
Several values for one entry are separate records, joined by “and”; a condition that tells them apart may be missing. Equal entries are not always repeated. Results filed as inconclusive are left out. The source holds several records for some structures; these can differ, active in one and inactive in another. Activity calls are given as the source filed them. Unless noted, the call rests on the fitted dose curve; in most records, active means well fitted curve in the direction sought with a large enough effect in the repeat runs; inconclusive means weak or mixed curves; inactive means no such curve, though single readings can be large; an effect the other way counts as inactive or inconclusive.

Legend:
[1] = qHTS assay to identify small molecule agonists of the hypoxia (HIF-1) signaling pathway - cell viability counter screen (AID 1224844; calls by dose curve; further: nearly all actives have a fitted effect of over 50% in size)
Outline: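 Same wells as the HIF-1 reporter screen; ME-180 cells carrying HRE-bla, 17 hr treatment at 37C; CellTiter-Glo luminescence read after 30 min at room temperature.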

[2] = qHTS assay to identify small molecule agonists of H2AX (AID 1224845; active means well fitted activation curve with a large enough effect in the signal ratio in the repeat runs, not every such curve was filed as active; the % refers to the signal ratio)
Outline: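 Wild-type CHO-K1 cells, plated overnight, exposed 3hr at 37C to 15 concentrations (0.76% DMSO final). Lysed, then HTRF anti-pH2AX (S139) cryptate and anti-H2AX-d2 antibodies, 24 hr room temperature; 665/620 nm emission read.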

[3] = qHTS assay to identify small molecule agonists of the hypoxia (HIF-1) signaling pathway (AID 1224846; active means well fitted activation curve with a large enough effect in the signal ratio in the repeat runs, not every such curve was filed as active; the % refers to the signal ratio)
Outline: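 In ME-180 cells bearing an HRE-bla construct, 17 h treatment with DMSO-dissolved compounds at 37C was followed by CCF4-AM loading to quantify reporter induction.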

[4] = qHTS assay to identify small molecule agonists of H2AX - cell viability counter screen (AID 1224847; calls by dose curve; further: nearly all actives have a fitted effect of over 30% in size; further: potency means the concentration at half of the fitted maximal effect)
Outline: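 After overnight plating of 1000 CHO-K1 cells per well, a 15-concentration compound series was applied for 3 hr at 37C. Luminescence from CellTiter-Glo, read following 30 min at room temperature, reflected cell viability.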

[5] = qHTS assay to identify small molecule antagonists of the estrogen related receptor (ERR) signaling pathway from Tox21 library (AID 1224848); further: nearly all actives have a fitted effect of over 50% in size; further: potency means the concentration at half of the fitted maximal effect
Outline: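 Quantitative high-throughput format: ERR reporter cells (2,000/well) pre-incubated 6 h, treated 18 h at 37 C with compounds in DMSO alongside positive and negative controls, then read by ONE-Glo luminescence.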

[6] = qHTS assay to identify small molecule agonists of the estrogen related receptor (ERR) signaling pathway from Tox21 library (AID 1224849; calls by dose curve; further: nearly all actives have a fitted effect of over 15% in size); details: ERR reporter cell line, ONE-Glo luciferase, 18 h
Outline: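 Reporter cells (ERR, NTP source) treated with Tox21 10K compounds 18 h, 37 C. Readout: ONE-Glo luminescence, 30 min RT.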

[7] = qHTS RealTime-Glo MT Cell Viability Assay in HepG2 cells - 24 hour (AID 1224867); further: nearly all actives have a fitted effect of over 50% in size
Outline: (§1)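 Viability was tracked continuously by NanoLuc luminescence from prosubstrate reduced by living HepG2 cells, at successive time points over 40 h of compound exposure. Cells with reagent were preincubated 5 h at 37 °C before compound addition.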

[8] = qHTS RealTime-Glo MT Cell Viability Assay in HEK293 cells - 32 hour (AID 1224868); further: nearly all actives have a fitted effect of over 50% in size; further: potency means the concentration at half of the fitted maximal effect
Outline: (§2)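 Viability tracked continuously by luminescence as live cells reduce a prosubstrate for NanoLuc; HEK293 cells preincubated 5 h, compound-treated at 37 C, and read at 0, 8, 16, 24, 32 and 40 h.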

[9] = A CellTox Green Cytotoxicity Assay to monitor cytotoxicity in HEK293 cells - 0 hour (AID 1224869); further: nearly all actives have a fitted effect of over 50% in size
Outline: (§3)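 Homogeneous no-lysis format: HEK293 cell suspension mixed with CellTox Green reagent, seeded, incubated 5 h at 37 C/5% CO2, then dosed by pintool with compound in DMSO.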

[10] = qHTS RealTime-Glo MT Cell Viability Assay in HepG2 cells - 40 hour (AID 1224870); further: nearly all actives have a fitted effect of over 50% in size
Outline: (§4)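 HepG2 cells (600/well) mixed with RealTime-Glo MT reagent, settled 5 h at 37 C/5% CO2 before compound addition. Nonlytic NanoLuc luminescence from viable-cell prosubstrate reduction read repeatedly during 40 h treatment at 37 C.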

[11] = A CellTox Green Cytotoxicity Assay to monitor cytotoxicity in HEK293 cells - 40 hour (AID 1224871); further: nearly all actives have a fitted effect of over 45% in size; further: potency means the concentration at half of the fitted maximal effect
Outline: as §3

[12] = qHTS RealTime-Glo MT Cell Viability Assay in HEK293 cells - 16 hour (AID 1224872); further: nearly all actives have a fitted effect of over 50% in size; further: potency means the concentration at half of the fitted maximal effect
Outline: as §2

[13] = qHTS RealTime-Glo MT Cell Viability Assay in HepG2 cells - 8 hour (AID 1224873); further: nearly all actives have a fitted effect of over 55% in size
Outline: as §4

[14] = qHTS RealTime-Glo MT Cell Viability Assay in HEK293 cells - 40 hour (AID 1224874); details: RealTime-Glo luminescence; max response: stronger effect = lower value; further: nearly all actives have a fitted effect of over 50% in size; further: potency means the concentration at half of the fitted maximal effect
Outline: (§5)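 Measured as luminescence from the same continuously cultured HEK293 wells at successive time points (0, 8, 16, 24, 32, 40 h) after compound addition. Reagent present from seeding; dosing at 5 h; incubation 37 C.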

[15] = A CellTox Green Cytotoxicity Assay to monitor cytotoxicity in HEK293 cells - 24 hour (AID 1224875); further: nearly all actives have a fitted effect of over 45% in size
Outline: as §3

[16] = A CellTox Green Cytotoxicity Assay to monitor cytotoxicity in HepG2 cells - 16 hour (AID 1224876); further: nearly all actives have a fitted effect of over 45% in size
Outline: (§6)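 Fluorescent DNA-binding dye, 600 HepG2 cells/well, 5 h preincubation then compound in DMSO; same plates read at 0–40 h, 37 C.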

[17] = qHTS RealTime-Glo MT Cell Viability Assay in HepG2 cells - 32 hour (AID 1224877); further: nearly all actives have a fitted effect of over 55% in size
Outline: as §1

[18] = A CellTox Green Cytotoxicity Assay to monitor cytotoxicity in HepG2 cells - 24 hour (AID 1224878); further: nearly all actives have a fitted effect of over 45% in size; further: potency means the concentration at half of the fitted maximal effect
Outline: as §6

[19] = A CellTox Green Cytotoxicity Assay to monitor cytotoxicity in HepG2 cells - 40 hour (AID 1224879); further: nearly all actives have a fitted effect of over 40% in size; further: potency means the concentration at half of the fitted maximal effect
Outline: as §6

[20] = qHTS RealTime-Glo MT Cell Viability Assay in HEK293 cells - 0 hour (AID 1224880)
Outline: as §5
On the % scale 0 is the no-effect control and ±100 the full control effect.

CCCCNC(=O)NS(=O)(=O)c1ccc(N)cc1
inactive: Potency [1] | Potency [2] | outcome [3] | Potency [4] | Potency [5] | activity change, positive = activation ([6]; at 42.5 µM (top of the series)) -4% | activity change, positive = activation ([6]; at 92.4 µM (top of the series)) 2.9% | outcome [7] | Potency [8] | Potency [9] | outcome [10] | Potency [11] | Potency [12] | outcome [13] | max response [14] 3.02% and 10% | Potency [15] | Potency [16] | outcome [17] | Potency [18] | Potency [19] | Potency [20]

CCCCOCCOCCOC(C)=O
inactive: Potency [1] | Potency [2] | outcome [3] | Potency [4] | Potency [5] | activity change, positive = activation ([6]; at 92.4 µM (top of the series)) 0.387% and 1.02% | outcome [7] | Potency [8] | Potency [9] | outcome [10] | Potency [11] | Potency [12] | outcome [13] | max response [14] 7.04% and 1.04% | Potency [15] | Potency [16] | outcome [17] | Potency [18] | Potency [19] | Potency [20]

O=c1cc[nH]c(=O)[nH]1
inactive: Potency [1] | Potency [2] | outcome [3] | Potency [4] | Potency [5] | activity change, positive = activation ([6]; at 42.5 µM (top of the series)) 5.28% | activity change, positive = activation ([6]; at 92.4 µM (top of the series)) 0.687% | outcome [7] | Potency [8] | Potency [9] | outcome [10] | Potency [11] | Potency [12] | outcome [13] | max response [14] -9.27% and 1.51% | Potency [15] | Potency [16] | outcome [17] | Potency [18] | Potency [19] | Potency [20]

CC1(C)O[C@@H]2[C@@H](CO[C@@]3(COS(N)(=O)=O)OC(C)(C)O[C@@H]23)O1
inactive: Potency [1] | Potency [2] | outcome [3] | Potency [4] | Potency [5] | activity change, positive = activation ([6]; at 42.5 µM (top of the series)) 1.2% | activity change, positive = activation ([6]; at 92.4 µM (top of the series)) -14.9% | outcome [7] | Potency [8] | Potency [9] | outcome [10] | Potency [11] | Potency [12] | outcome [13] | max response [14] -1.97% | Potency [15] | Potency [16] | outcome [17] | Potency [18] | Potency [19] | Potency [20]

C#C[C@]1(O)CC[C@H]2[C@@H]3CCC4=CC(=O)CC[C@@H]4[C@H]3CC[C@@]21CC
inactive: Potency [1] | Potency [2] | outcome [3] | outcome [7] | Potency [9] | outcome [10] | outcome [13] | max response [14] -17.5% | Potency [16] | outcome [17] | Potency [20]
active: Potency [14] 43.6 µM
49.1 µM (active) and inactive: Potency [11]
43.6 µM (active) and inactive: Potency [8] | Potency [12]
inactive and 43.6 µM (active): Potency [19]
inactive and 89.8 µM (active): Potency [4]

O=C(OCc1ccccc1)c1ccccc1
43.8 µM (active) and inactive: Potency [11]
inactive: Potency [1] | Potency [2] | outcome [3] | Potency [4] | Potency [5] | activity change, positive = activation ([6]; at 92.4 µM (top of the series)) 13.6% | outcome [7] | Potency [8] | Potency [9] | outcome [10] | Potency [12] | outcome [13] | max response [14] -12% and 0.176% and 2.06% | Potency [15] | Potency [16] | outcome [17] | Potency [18] | Potency [19] | Potency [20]

COC1=CC(=O)C[C@@H](C)[C@]12Oc1c(Cl)c(OC)cc(OC)c1C2=O
active: Potency [5] 4.81 µM and 7.7 µM and 5.96 µM | Potency [19] 24.3 µM and 21.9 µM and 26.8 µM
38.6 µM (active) and inactive: Potency [18]
inactive: Potency [1] | Potency [2] | outcome [3] | Potency [4] | activity change, positive = activation ([6]; at 42.5 µM (top of the series)) -32% | activity change, positive = activation ([6]; at 92.4 µM (top of the series)) -36.3% and -39.4% | outcome [7] | Potency [8] | Potency [9] | outcome [10] | Potency [11] | Potency [12] | outcome [13] | max response [14] -25.7% | Potency [15] | Potency [16] | outcome [17] | Potency [20]

CC(C)(C)CC(C)(C)c1ccc(O)c(-n2nc3ccccc3n2)c1
49.7 µM (active) and inactive: Potency [8]
inactive: Potency [1] | Potency [2] | outcome [3] | Potency [4] | outcome [7] | Potency [9] | outcome [10] | Potency [11] | outcome [13] | max response [14] -13.8% and -3.1% | Potency [15] | Potency [16] | outcome [17] | Potency [19] | Potency [20]
44.3 µM (active) and inactive: Potency [12]
active: Potency [14] 49.7 µM

O=C1CCCCCN1
inactive: Potency [1] | Potency [2] | outcome [3] | Potency [4] | Potency [5] | activity change, positive = activation ([6]; at 92.4 µM (top of the series)) 0.0496% and -0.16% | outcome [7] | Potency [8] | Potency [9] | outcome [10] | Potency [11] | Potency [12] | outcome [13] | max response [14] -1.34% and -3.41% | Potency [15] | Potency [16] | outcome [17] | Potency [18] | Potency [19] | Potency [20]

Cc1ccc(O)c(-n2nc3ccccc3n2)c1
active: Potency [4] 100 µM and 89.8 µM | activity change, positive = activation ([6]; at 42.5 µM (top of the series)) 147% | activity change, positive = activation ([6]; at 92.4 µM (top of the series)) 109% and 139%
inactive: Potency [1] | Potency [2] | outcome [3] | Potency [5] | outcome [7] | Potency [8] | Potency [9] | outcome [10] | Potency [11] | Potency [12] | outcome [13] | max response [14] -4.85% and -18.6% and -8.22% | Potency [15] | Potency [16] | outcome [17] | Potency [18] | Potency [19] | Potency [20]

NC(=O)N1c2ccccc2C=Cc2ccccc21
inactive: Potency [1] | Potency [2] | outcome [3] | Potency [4] | outcome [7] | Potency [8] | Potency [9] | outcome [10] | Potency [11] | Potency [12] | outcome [13] | max response [14] -19.3% and 0.148% | Potency [15] | Potency [16] | outcome [17] | Potency [18] | Potency [19] | Potency [20]
active: Potency [14] 34.5 µM
